The source of these data is PubChem BioAssay (NCATS).

“And” between values parts separate entries of the source, which are not always exact repeats. Identical values can stand only once. Results filed as inconclusive are left out. Where a call stands in place of a potency, no number is given. The source made the active and inactive calls. Unless noted, calls come from the whole dose curve; as a rule, active = well fitted curve in the direction sought with a large enough effect; inconclusive = small, poorly fitted or top-dose-only effect, or another doubt; inactive = no such curve, though single readings can be large; an effect the other way counts as inactive or inconclusive.

The target in assay [1] is Guanine nucleotide-binding protein G(i) subunit alpha-1 (Homo sapiens) (UniProt P63096). As to the kind of experiment: qHTS Assay for Inhibitors of RGS12 GoLoco Motif Activity (Green Fluorophore) (AID 879).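 Note: negative values mean loss of peptide binding seen as reduced polarization.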 As to conditions: Galphai1/FITC-RGS12 GoLoco peptide, fluorescence polarization; series mostly up to 57.1 µM. Put shortly: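 Fluorescence polarization assay: 50 nM Gαi1 with 10 nM FITC-labeled RGS12 GoLoco peptide in 10 mM Tris pH 7.5, 150 mM NaCl, 0.1 mM GDP, 0.05% NP40, 10 min at room temperature with compound.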
Chain of Guanine nucleotide-binding protein G(i) subunit alpha-1 (Homo sapiens) (P63096 whole entry, looked up): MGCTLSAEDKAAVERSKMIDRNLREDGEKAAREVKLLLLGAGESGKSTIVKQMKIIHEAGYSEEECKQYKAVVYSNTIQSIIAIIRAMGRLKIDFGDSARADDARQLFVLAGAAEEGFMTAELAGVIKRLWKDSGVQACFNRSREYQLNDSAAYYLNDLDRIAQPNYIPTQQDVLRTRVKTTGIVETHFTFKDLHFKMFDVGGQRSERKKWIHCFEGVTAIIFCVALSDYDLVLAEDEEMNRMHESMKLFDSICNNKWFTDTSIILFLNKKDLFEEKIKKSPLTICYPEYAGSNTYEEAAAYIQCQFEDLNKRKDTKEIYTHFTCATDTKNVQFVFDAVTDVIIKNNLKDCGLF

Assay [2] in a line: qHTS Assay for Identification of Small Molecule Antagonists for NFkB Signaling Pathway (AID 895; active = well fitted inhibition curve with a large enough effect in the signal ratio, with a control signal flat, not every such curve was filed as active; the % refers to the signal ratio; note: potency is the fitted concentration of half-maximal effect). Particulars: NFkB beta-lactamase reporter cells, FRET ratio 460/530, stimulated with 10 pM TNF alpha; series mostly up to 38.3 µM. The essentials: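 Beta-lactamase reporter read-out (460 and 530 nm emission ratio, 405 nm excitation, 2 hrs substrate loading RT) after 5 hr stimulation with 10 pM TNF alpha in compound-treated NFkB-bla ME-180 cells in low-serum medium.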
On the technique in general: qHTS replaces the single test concentration by a dilution series.

Assay [3] in a line: qHTS Assay for Identification of Small Molecule Agonists for Thrombopoietin (TPO) Signaling Pathway (AID 917). As to conditions: TPO signaling pathway reporter cells, agonist qHTS, stimulated with TPO at its EC50; series mostly up to 38.5 µM. Here is the method:
(§1) NIH Molecular Libraries Screening Centers Network [MLSCN]
(§2) NIH Chemical Genomics Center [NCGC]
The thrombopoietin (TPO) signaling pathway was assayed in murine Ba/F3 cells stably transfected with the human TPO receptor and a luciferase reporter gene controlled by the Glycoprotein IIb promoter (provided by Axxam). BaF3 cells are an IL-3-dependent pro B cell line that upon TPO stimulation, undergo cell division and induce the megakaryocyte marker, Glycoprotein IIb. The assay was screened at the EC50 of TPO (26 pM) to identify activators of the pathway.
(§3) NCGC Assay Protocol Summary:
Cells were maintained at 37 C and 5% CO2in RPMI with 10% fetal bovine serum, 0.5 ng/mL murine IL-3, 100U/ml penicillin and 100 ug/ml streptomycin. Prior to plating, cells were incubated overnight in medium without IL-3. Cells were plated at 250 cells/5uL/well into white solid 1536-well plates, 23 nL of compounds were delivered by a pin tool, and 1 uL of TPO (26 pM final concentration in IL-3 deficient medium) was added. Following 24 hrs of incubation at 37 C and 5% CO2, 4 uL of Steadylite detector mix (PerkinElmer) was added, the plates incubated at room temperature for 10 min and luminescence was measured for 10 s and 2X binning by a ViewLux detector (Perkin Elmer).

For assay [4], the target named is Cytochrome P450 3A4 (Homo sapiens) (UniProt P08684). Nature of the assay: qHTS Assay for Inhibitors and Substrates of Cytochrome P450 3A4 (AID 884). Note: nearly all actives have a fitted effect of over 50% in size. As to conditions: recombinant CYP3A4, Luciferin-PPXE luminescence; series mostly up to 57.1 µM. Put shortly:
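20 nM human CYP3A4 with 25 uM Luciferin-PPXE (at KM) in 200 mM KPO4, preincubated 10 min with compound; NADPH regeneration started a 60 min RT reaction. Luciferin detected by luminescence, normalized to 57 uM ketoconazole as full inhibition.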

The nature of assay [5]: Confirmation and Secondary Assay for Modulators of Hemoglobin Beta Chain Splicing at IVS2 654 locus (AID 910).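 Note: HeLa cells stably carrying EGFP split by mutant beta-globin IVS2-654 intron; per-well total GFP intensity by laser scanning cytometry after 2-day treatment.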 As to conditions: HeLa EGFP-654 splicing reporter, GFP fluorescence, 48 h; series mostly up to 46.1 µM. Put shortly:
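Readout: per-well total peak green fluorescence (488 nm ex, 500–520 nm em) from objects 5–250 µm, reflecting correct splicing of an EGFP-654 reporter. Compounds were applied for 2 days at 37 °C to overnight-plated HeLa EGFP-654 cells; controls were DMSO and 500 nM IVS2-654 PNA.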

Assay [6] addresses Cytochrome P450 2C9 (Homo sapiens) (UniProt P11712). As to the kind of experiment: qHTS Assay for Inhibitors and Substrates of Cytochrome P450 2C9 (AID 883). Note: nearly all actives have a fitted effect of over 60% in size. Particulars: recombinant CYP2C9, luciferin-H luminescence, 60 min; series mostly up to 25.6 µM. The essentials: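 Turnover of Luciferin-H (100uM, KM) by 10nM human CYP2C9 was measured over 60 min at 37C with NADPH regeneration; inhibitors and some substrates reduce luminescence. Data normalized to sulphaphenazole 57uM.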

The nature of assay [7]: qHTS Assay for Identification of Small Molecule Agonists for Hypoxia Response Element Signaling Pathway (AID 914; active = well fitted activation curve with a large enough effect in the signal ratio, with a control signal flat, not every such curve was filed as active; the % refers to the signal ratio). As to conditions: ME-180 (cervical carcinoma) HRE-bla reporter, beta-lactamase ratio, CoCl2, 17 h; active compounds read high.
Source text: as §1, §2
Hypoxia-inducible factor-1 (HIF-1) is the major hypoxia-regulated transcription factor that controls cellular responses to low oxygen concentration. HIF-1 is composed of two subunits: hypoxia responsive HIF-1 alpha and constitutively expressed HIF-1 beta, which is also known as aryl hydrocarbon receptor nuclear translocator. During hypoxic conditions, HIF-1 alpha heterodimerizes with HIF-1 beta and translocates into the nucleus where the HIF-1 complex binds to the hypoxia-response element (HRE) and activates expression of target genes such as VEGF (vascular endothelial growth factor). HIF-1 alpha protein levels are elevated in many solid tumors, including those of the cervix and brain. Within tumors, cells that are the greatest distance from blood vessels and therefore the most hypoxic express the highest levels of HIF-1 alpha. Therapeutic blockade of the HIF-1 signaling pathway in cancer cells therefore provides an attractive strategy for development of anticancer drugs.
Using a beta-lactamase reporter-gene under control of the hypoxia response element, a cell-based assay [CellSensor(TM) HRE-bla ME-180 developed by Invitrogen Corp.] was used to measure hypoxia-induced signaling. Library compounds were measured for their ability to positively modulate the action of EC50 CoCl2 on reporter gene activity. Compounds were screened in a titration series in 1536-well format. Positive modulators were identified based on the AC50 values derived from the screening data.
as §3
2500 cells/5uL in Opti-MEM medium containing 0.5% dialyzed FBS, 0.1 mM NEAA, 1 mM sodium pyruvate and 10 mM HEPES was dispensed into 1536-well plates and cells were cultured at 37 degrees Celsius overnight. Next day 23 nL of compounds or DMSO were delivered to each well using a pin tool, and 1uL of EC50 level of CoCl2, or EC100 level of CoCl2, or assay medium was added. And then the plates were incubated at 37 degrees Celsius for 17 hours. 1 uL of CCF4-dye mixture was added to each well. After incubated at room temperature for 2.5 hours the plates were measured on an EnVision plate reader at Excitation 405nm, Emission1=460nm and Emission 2=530nm. The %Activity was determined from the ratio of 460nm/530nm.

Assay [8] has as its target Cytochrome P450 2D6 (Homo sapiens) (UniProt P10635). Nature of the assay: qHTS Assay for Inhibitors and Substrates of Cytochrome P450 2D6 (AID 891).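 Note: luciferin methyl ether substrate demethylated by CYP2D6 with NADPH regeneration; nearly all actives have a fitted effect of over 60% in size.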 Particulars: recombinant CYP2D6, luciferin-ME EGE luminescence; series mostly up to 57.1 µM. Put shortly: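 Human CYP2D6 (5 nM) with 30 uM Luciferin-ME EGE (at Km) in 100 mM KPO4, compound preincubated 10 min, then NADPH regeneration system for 60 min at room temperature. Luciferin read by luminescence; normalized to 1.43 uM quinidine.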

The target in assay [9] is Cytochrome P450 2C19 (Homo sapiens) (UniProt P33261). Nature of the assay: qHTS Assay for Inhibitors and Substrates of Cytochrome P450 2C19 (AID 899). Note: nearly all actives have a fitted effect of over 60% in size. Particulars: recombinant CYP2C19, luciferin-H EGE luminescence; series mostly up to 57.1 µM. Put shortly:
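Reactions contain 5nM enzyme, 10uM Luciferin-H EGE (KM) and 50mM KPO4; compound preincubates 10 min at 37C, NADPH regeneration starts turnover for 60 min. Luminescence after detection reagent gives activity.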

Chain of Cytochrome P450 3A4 (Homo sapiens) (P08684 whole entry, looked up): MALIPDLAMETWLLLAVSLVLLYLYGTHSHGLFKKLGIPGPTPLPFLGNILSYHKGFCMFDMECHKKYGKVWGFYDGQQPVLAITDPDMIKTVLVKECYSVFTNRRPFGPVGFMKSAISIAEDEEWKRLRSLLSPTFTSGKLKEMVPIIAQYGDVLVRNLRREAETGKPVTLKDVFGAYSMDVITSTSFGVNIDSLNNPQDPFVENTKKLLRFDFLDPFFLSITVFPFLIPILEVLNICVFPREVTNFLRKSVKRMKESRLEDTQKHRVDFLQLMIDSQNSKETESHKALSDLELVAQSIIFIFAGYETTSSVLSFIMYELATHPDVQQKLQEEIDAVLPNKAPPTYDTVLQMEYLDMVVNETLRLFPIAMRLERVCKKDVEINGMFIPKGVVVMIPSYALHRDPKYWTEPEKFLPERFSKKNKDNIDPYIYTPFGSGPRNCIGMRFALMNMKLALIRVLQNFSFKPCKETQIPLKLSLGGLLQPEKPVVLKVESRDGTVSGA
Chain of Cytochrome P450 2C9 (Homo sapiens) (P11712 whole entry, looked up): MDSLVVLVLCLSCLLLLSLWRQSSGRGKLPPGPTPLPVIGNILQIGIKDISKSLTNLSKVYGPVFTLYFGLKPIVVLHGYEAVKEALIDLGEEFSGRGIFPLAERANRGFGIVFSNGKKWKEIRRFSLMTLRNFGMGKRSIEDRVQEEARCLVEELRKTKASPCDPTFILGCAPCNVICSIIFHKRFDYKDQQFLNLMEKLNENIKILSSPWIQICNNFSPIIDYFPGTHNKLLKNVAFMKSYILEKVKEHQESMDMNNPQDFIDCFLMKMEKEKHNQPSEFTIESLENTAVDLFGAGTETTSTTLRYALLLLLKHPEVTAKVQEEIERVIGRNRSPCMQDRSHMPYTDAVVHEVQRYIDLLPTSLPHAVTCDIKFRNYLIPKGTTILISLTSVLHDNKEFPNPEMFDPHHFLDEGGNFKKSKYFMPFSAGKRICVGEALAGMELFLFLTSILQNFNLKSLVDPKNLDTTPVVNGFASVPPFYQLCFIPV
Chain of Cytochrome P450 2C19 (Homo sapiens) (P33261 whole entry, looked up): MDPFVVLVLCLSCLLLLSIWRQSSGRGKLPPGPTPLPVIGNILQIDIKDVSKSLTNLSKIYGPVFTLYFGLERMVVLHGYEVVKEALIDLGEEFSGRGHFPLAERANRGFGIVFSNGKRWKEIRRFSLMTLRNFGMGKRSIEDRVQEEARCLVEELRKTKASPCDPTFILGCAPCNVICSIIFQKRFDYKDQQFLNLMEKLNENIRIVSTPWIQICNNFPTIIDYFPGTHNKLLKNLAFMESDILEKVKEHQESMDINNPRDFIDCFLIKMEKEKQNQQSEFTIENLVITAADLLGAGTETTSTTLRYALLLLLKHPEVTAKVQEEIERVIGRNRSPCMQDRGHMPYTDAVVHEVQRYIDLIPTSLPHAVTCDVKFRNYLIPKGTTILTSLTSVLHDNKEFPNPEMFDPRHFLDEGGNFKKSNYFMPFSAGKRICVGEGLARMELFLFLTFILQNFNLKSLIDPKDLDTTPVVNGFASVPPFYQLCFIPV
Chain of Cytochrome P450 2D6 (Homo sapiens) (P10635 whole entry, looked up): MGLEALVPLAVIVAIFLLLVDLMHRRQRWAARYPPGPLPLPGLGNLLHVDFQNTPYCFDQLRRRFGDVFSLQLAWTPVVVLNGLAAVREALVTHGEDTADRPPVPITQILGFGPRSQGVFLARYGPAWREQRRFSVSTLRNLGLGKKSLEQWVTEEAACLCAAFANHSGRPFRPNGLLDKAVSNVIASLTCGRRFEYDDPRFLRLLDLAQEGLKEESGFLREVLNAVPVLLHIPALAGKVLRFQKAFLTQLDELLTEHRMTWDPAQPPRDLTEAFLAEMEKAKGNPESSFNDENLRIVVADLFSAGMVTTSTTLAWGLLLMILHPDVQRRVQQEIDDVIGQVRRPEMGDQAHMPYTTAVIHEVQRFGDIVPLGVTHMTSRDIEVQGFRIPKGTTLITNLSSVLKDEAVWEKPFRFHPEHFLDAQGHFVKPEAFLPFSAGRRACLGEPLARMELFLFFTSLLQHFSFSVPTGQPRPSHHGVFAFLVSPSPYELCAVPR

Regarding `COc1cc2ncnc(Nc3cccc(Cl)c3)c2cc1OC`, the molecule was called inactive in [1] and in assay [3]. For the same molecule, in assay [2], the Potency was 15.8 µM (active).
Consider `Cn1c(=O)c2c(ncn2CC(O)CO)n(C)c1=O` (configuration not stated), for which, in assay [4], the result was inactive. For the same molecule, the Potency result in assay [5] was “inactive”.
Regarding `NS(=O)(=O)c1cc2c(cc1Cl)NC(C(Cl)Cl)NS2(=O)=O` (configuration not stated), the outcome in assay [4] was inactive. The Potency entry in assay [5] was “inactive”.
On to `Cc1noc(NS(=O)(=O)c2ccc(N)cc2)c1C`, for which the outcome in [6] and in [4] was inactive. Besides, the Potency result in assay [5] was “inactive”. Also, the activation in assay [7] is -20.7% (inactive) and -0.198% (inactive).
For `O=C(O)c1cccnc1`, in [4], the result was inactive. Moreover, the Potency entry in assay [5] is “inactive”.
Take `COc1ccc2c(c1)c(CC(=O)OCC(=O)O)c(C)n2C(=O)c1ccc(Cl)cc1`: the result in assay [4] was inactive. Also, the Potency entry in [5] was “inactive”.
`CCc1c2c(nc3ccc(OC(=O)N4CCC(N5CCCCC5)CC4)cc13)-c1cc3c(c(=O)n1C2)COC(=O)[C@]3(O)CC`: the outcome in assay [4] was inactive.
Take `Cc1ccc(S(=O)(=O)N[C@@H](Cc2ccccc2)C(=O)CCl)cc1`: the call in assay [1] was inactive.
With `COC(=O)Nc1nc2ccc(Sc3ccccc3)cc2[nH]1`, the result in assay [4] was inactive. Further, the Potency entry in assay [5] is “inactive”.
Regarding `CCCCOc1ccc(CC(=O)NO)cc1`, in assay [4], the result was inactive. Also, in assay [5], the Potency entry is “inactive”.
As for `O=S(=O)(O)CCS`, the result in assay [4] was inactive. The Potency entry in assay [5] is “inactive”.
Consider `COc1ccccc1OCC(O)COC(N)=O` (configuration not stated), for which the outcome in assay [4] was inactive. For the same molecule, the Potency entry in [5] is “inactive”.
Regarding `CNS(=O)(=O)Cc1ccc2[nH]cc(CCN(C)C)c2c1`, the outcome in [4] was inactive. Moreover, the Potency result in assay [5] is “inactive”.
Turning to `NC(=O)c1cccc(N)c1`, the result in [1], in [6] and in assay [3] was inactive. Also, the Potency entry in [8], in assay [2] and in assay [9] was “inactive” in each case.
Regarding `Cc1nnc(NS(=O)(=O)c2ccc(N)cc2)s1`, the result in [4] was inactive. In addition, the Potency entry in assay [5] is “inactive”.
Take `CC(=O)[C@H]1CC[C@H]2[C@@H]3CCC4=CC(=O)CC[C@]4(C)[C@H]3CC[C@]12C`: the molecule was called inactive in assay [1] and in assay [4].
